Screen size: about 52,000 compounds; about 1,700 (3.3%) were called active. The entries come from a sample that favours actives as a whole. Unmarked numbers belong to inactive results. Rule as the data show it: active = survival mostly below about 52% (no sharp cut-off); inactive = mostly above about 56%.

This experiment relates to Wild type. In words: growth inhibition of S. aureus wild type versus tarO mutant, primary screen, teichoic acid synthesis inhibitors, RN4220, OD600 (AID 463173). Conditions: S. aureus RN4220 wild type/DeltatarO growth, OD600, 18 h, stronger effect = lower value, screened at 18.75 µg/mL (by protocol).
As to `COc1ccccc1NC(=O)C1CCN(C(=O)c2ccccc2)CC1`, the survival is 94%.

In the case of `O=[N+]([O-])c1ccc(O)c(-c2ccnc3cc(-c4ccccc4)nn23)c1`, the survival is 29%.

For `COC(=O)c1ccn(-c2nc(-c3ccc(Cl)cc3)cc(C(F)(F)F)n2)n1`, the survival was 9% (active).

In the case of `Cc1ccc(CNC(=O)c2ccc(CSCc3ccccc3Cl)o2)cc1`, the survival was 49%.

Turning to `CCc1ccc(NC(=O)c2cc3nc(-c4ccc(C)cc4)cc(C(F)(F)F)n3n2)cc1`, the survival is 60%.

On to `CCc1ccc2nc(N(CCN(CC)CC)C(=O)c3ccco3)sc2c1`, for which the survival was 53%.

Consider `COc1ccc2cc(-c3nc(-c4ccc(N(C)C)cc4)no3)c(=O)oc2c1`, for which the survival was 99%.

In the case of `CCc1cccc(C)c1NC(=O)CN1CCN(Cc2ccccc2Cl)S1(=O)=O`, the survival was 134%.

Consider `Cc1ccc(C)c(N2CCN(C(=O)C3CCN(c4nc(-c5ccc(C(C)C)cc5)no4)CC3)CC2)c1`, for which the survival was 87%.

For the molecule `Cc1ccc(C(c2sc3nc(-c4ccco4)nn3c2O)N2CCC3(CC2)OCCO3)cc1` (stereo unspecified), the survival is 70%.

Turning to `Cc1csc2nc(COC(=O)c3ccccc3NC(=O)c3ccc(C(C)(C)C)cc3)cc(=O)n12`, the survival is 55%.

As to `CCOc1ccccc1NS(=O)(=O)c1c(C(=O)OC)sc2cccc(F)c12`, the survival was -3% (active).

For the molecule `O=C(c1cc(-c2cccc(Cl)c2)on1)N1CCCCC1`, the survival is 66%.

`COc1cccc(OC)c1Cn1nnc2c(=O)[nH]c(C3CCN(C(=O)c4ccccc4)CC3)nc21`: the survival was 76%.

In the case of `COc1ccc(C2C=C(c3ccc(Cl)c(Cl)c3)Nc3ncnn32)cc1` (stereo unspecified), the survival is 26%.

Take `CC(=O)N1SC(N)=NC1c1ccccc1` (stereo unspecified): the survival was 111%.

On to `CCc1ccc(NC(=O)C(CC)n2c(=O)c(C(F)(F)F)nc3ccccc32)cc1` (stereo unspecified), for which the survival is 81%.

In the case of `O=C(NCCCN1CCN(c2ccc(F)cc2)CC1)c1cnn(-c2ccc(F)cc2)c1-n1cccc1`, the survival is 82%.

As for `CCn1c(CSc2ncccn2)nnc1SCC(=O)N1CCc2ccccc21`, the survival is 102%.

Turning to `CCC(CO)NC(=O)C(=O)Nc1c2c(nn1-c1ccc(F)cc1)CSC2` (stereo unspecified), the survival was 87%.

For `O=C(O)CN1C(=O)/C(=C\c2ccccc2)SC1=S`, the survival was 102%.

Turning to `CCCCn1c(SCC(=O)NCCCOC)nc2c(sc3ccccc32)c1=O`, the survival is 133%.

In the case of `Clc1ccc(-c2nnn3c2nc(NC2CCCCC2)c2ccccc23)cc1`, the survival was 57%.

Consider `O=C(Nc1sc2c(c1C(=O)Nc1cccc(Cl)c1)CCCC2)c1cccs1`, for which the survival was 140%.

As for `Cc1ccc(NC(=O)CCn2nc(-c3ccccc3)c3ccccc3c2=O)c(C)c1`, the survival is 75%.

With `CCCSc1nnc2c(n1)OC(c1ccc(Br)s1)Nc1ccccc1-2` (stereo unspecified), the survival is 88%.

For `COc1ccc(CCNC(=O)CCCn2c(SCC(N)=O)nc3cc4c(cc3c2=O)OCO4)cc1OC`, the survival is 81%.

As to `Cc1ccc(NC(=O)C(=O)NCCc2csc3nc(-c4ccccc4C)nn23)cc1Cl`, the survival was 82%.

As to `CCOc1ccccc1NC(=O)CSc1c(C)cnc2c1c(=O)n(C)c(=O)n2C`, the survival was 67%.

On to `CCOC(=O)c1c(NC(=O)c2ccc(OCC)c(Br)c2)sc2c1CCCC2`, for which the survival is 67%.

Turning to `CCOC(=O)CSc1nc2ccc(NC(=O)c3cccc(F)c3)cc2s1`, the survival was 87%.

Take `CSc1ccc(CNC(=O)c2ccccc2NC(=O)c2nsc3ccccc23)cc1`: the survival is 90%.

Turning to `Cc1cccc(C)c1OCC(=O)N1CCC(c2nc3ccccc3o2)CC1`, the survival is 81%.

Regarding `O=C(CN1C(=O)COc2ccc(S(=O)(=O)N3CCCCCC3)cc21)NCCc1ccccc1`, the survival is 92%.

On to `COCCNC(=O)CCn1c(=O)c2cc(OC)c(OC)cc2n(CC(=O)Nc2ccccc2OC)c1=O`, for which the survival was 89%.

Consider `Cc1cccc(Nc2nc3nonc3nc2Nc2cccc(C)c2C)c1C`, for which the survival is 102%.

On to `CCOC(=O)C1C(=O)N(C(=O)c2cncc(Br)c2)CC1c1ccccc1` (stereo unspecified), for which the survival was 112%.

`CCC(=O)NCc1nc2ccccc2n1Cc1ccccc1`: the survival was 106%.

In the case of `COc1ccc(-c2cc3ccc(O)c(CN4CCCC4)c3oc2=O)cc1`, the survival is 124%.

Regarding `C#CCN1C(=O)C(O)(CC(=O)c2ccc(OC)c(OC)c2)c2cc(Br)ccc21` (stereo unspecified), the survival was 111%.

Regarding `CCOC(=O)c1noc2ncn(CC(=O)Nc3ccc(F)cc3Cl)c(=O)c12`, the survival is -6% (active).

On to `Cc1nc2cc(C(F)(F)F)ccc2n1C1CCN(C(=O)C2CC2)CC1`, for which the survival is 95%.

With `CC1CCN(C(=O)CS(=O)(=O)Cc2ccccc2)CC1`, the survival is 102%.

`CCOC(=O)CNC(=O)c1cc2c(=O)oc3ccccc3c2s1`: the survival was 146%.

As for `Cc1ccccc1CN1C(=O)C(O)(CC(=O)c2cccc(Br)c2)c2ccccc21` (stereo unspecified), the survival was 10% (active).

Regarding `Cc1cc(F)ccc1NC(=O)C1CCCN(C(=O)c2cnn(-c3ccccc3)c2-n2cccc2)C1` (stereo unspecified), the survival is 85%.

As to `Cc1cccc(NS(=O)(=O)c2ccc3nc(-c4ccccc4)[nH]c3c2)c1C`, the survival is 129%.

With `COc1ccc(C(=O)CC2(O)C(=O)N(Cc3ccccc3)c3ccc(Br)cc32)cc1` (stereo unspecified), the survival is 57%.

Regarding `COc1ccc2c(c1)CCc1c(C(=O)Nc3c(C)nn(Cc4ccc(C)cc4)c3C)noc1-2`, the survival is 16% (active).

Take `CCOc1ccccc1-c1nc(-c2ccc(-c3ccccc3)nc2OCC)no1`: the survival is -1% (active).

Regarding `Cc1nc2ccccc2n1C(C)c1ccccc1` (stereo unspecified), the survival was 111%.

As to `CCOC(=O)c1c(-c2ccc(C)cc2)csc1NC(=O)c1nc(SC(C)C)ncc1Cl`, the survival was 85%.

With `Cc1nnc(SCCCN2C(=O)c3ccccc3C2=O)o1`, the survival was 105%.

In the case of `COc1ccc(OC)c(CNC(=O)c2ccc3c(c2)c(C)c(C)n3Cc2ccc(Cl)cc2)c1`, the survival was 82%.

With `O=C(OCc1cc(=O)n2nc(C3CC3)sc2n1)c1ccc(NC(=O)c2ccccc2Cl)cc1`, the survival was 99%.

For the molecule `CC(C)(C)c1ccc(S(=O)(=O)N2CCC(c3ccncc3)CC2)cc1`, the survival is 120%.

With `NC(=Nc1ccccc1)SC1CC(=O)N(c2ccccc2)C1=O` (stereo unspecified), the survival was 113%.

`COc1ccc2c(C)cc(SCC(=O)Nc3nsc(-c4ccccc4C)n3)nc2c1`: the survival was 1% (active).

For `CCOc1ccc2nc(Cl)c(CN(Cc3ccco3)C(=O)N(C)C)cc2c1`, the survival was 109%.

Regarding `CCN(CC)c1ccc(NC(=O)c2cnc3c(-c4ccccc4)c(C)nn3c2C)c(C)c1`, the survival is 85%.

As to `O=C(CSc1nc2c([nH]c3ccccc32)c(=O)n1-c1ccccc1)N1CCCCC1`, the survival was 69%.

Turning to `N#Cc1ccc(N2CCCCC2)cc1`, the survival was 119%.

As to `CCC(C)Cn1c(/C=C/c2ccccc2)nc2ccccc21` (stereo unspecified), the survival is 1% (active).

As to `O=C(Nc1nc2ccccc2s1)c1ccc(S(=O)(=O)N2CCCC2)cc1`, the survival was 80%.

As to `Cc1ccc(-c2cn3c(n2)sc2cc(C(=O)NCCC4=CCCCC4)ccc23)c(C)c1`, the survival is 100%.

For the molecule `Cc1ccc(Nc2nc(C(N)=O)c(NC(=O)c3ccccc3Br)s2)cc1`, the survival was 71%.

On to `CCc1cccc(NC(=O)CSc2ncc3c(n2)-c2cc(Cl)ccc2N(C)S3(=O)=O)c1`, for which the survival was 65%.

For the molecule `Cc1ccc(Cl)cc1N1CCN(C(=O)C2CCN(Cc3nc(-c4cccc(Cl)c4)oc3C)CC2)CC1`, the survival is -4% (active).

In the case of `Cc1cccc(-n2nc(C)c(C(=O)N3CCN(c4ccccc4)CC3)c2-n2cccc2)c1`, the survival was 53%.

On to `Cc1ccc(-c2nnc(SCC(=O)N3CCCc4ccccc43)o2)cc1`, for which the survival was 65%.

Consider `COc1ccc(C(=O)NC(c2ccc(Cl)cc2)c2cc(Cl)c3cccnc3c2O)cc1` (stereo unspecified), for which the survival was 79%.

`CCc1nn(CC(=O)NC(C)c2ccccc2)c(=O)c2cc3sccc3n12` (stereo unspecified): the survival is 91%.

In the case of `COc1ccc(N2C(=O)CSC23C(=O)N(Cc2ccc(C)cc2)c2ccccc23)cc1Cl` (stereo unspecified), the survival was 135%.

For `O=C(Nc1ccc(Cl)c(Cl)c1)N1CCC(c2ccccc2)C1` (stereo unspecified), the survival is 71%.

Turning to `CCCOc1ccccc1C(=O)N1CCC(c2nc3ccccc3s2)CC1`, the survival is 68%.

Consider `CN(C)c1ccc(C(=O)Nc2c(C(=O)NC(C)(C)C)oc3ccccc23)cc1`, for which the survival is 65%.

With `Cc1ccc(NC(=O)c2cc(S(=O)(=O)N3CCCCC3)c[nH]2)cc1N(C)C`, the survival was 87%.

`COc1ccc(CNC(=O)Cn2nc(N3CCN(c4ccccc4)CC3)ccc2=O)c(OC)c1`: the survival was -4% (active).

In the case of `COc1ccc2c(c1)c1c(c(=O)n(Cc3ccccc3)c(=O)n1CC(=O)Nc1ccc(C)cc1C)n2C`, the survival was -4% (active).

On to `CC1(c2ccccc2)CC(C)(C)N(C(=O)c2cccc(Cl)c2)c2ccccc21` (stereo unspecified), for which the survival is 6% (active).

With `Cc1ccc(C)c(CSc2nnc(C)n3c2cc2sccc23)c1`, the survival is 65%.

Regarding `COc1cccc(-c2cn3ncsc3n2)c1`, the survival is 80%.

Regarding `Cc1nc(N2CCCC2)c2c(C(=O)Nc3cccc(Cl)c3)c(C)oc2n1`, the survival is -3% (active).

As for `CCCCN1CC(c2nc3ccccc3n2CCCCOc2ccc(C)cc2C)CC1=O` (stereo unspecified), the survival is -5% (active).

`COc1ccc(OCC(=O)NCc2ccc3c(c2)CCN3C(=O)c2cccc(C)c2)cc1`: the survival was 72%.

Regarding `Cc1cc(NC(=O)c2oc3c(c2C)-c2[nH]ncc2CC3)ccc1Br`, the survival is 1% (active).

As for `COc1nnc(-c2ccc(N3CCCCC3)c(NC(=O)c3ccccc3Cl)c2)c2ccccc12`, the survival was -7% (active).

Take `COc1ccc(OC)c(S(=O)(=O)NCCc2csc(-c3cccc(F)c3)n2)c1`: the survival was 135%.

With `CCc1cccc(C)c1NC(=O)CN1CCCN(Cc2ccc(C)cc2)S1(=O)=O`, the survival was 0% (active).

For the molecule `CCC(C(=O)Nc1nnc2n1CCS2)c1ccccc1` (stereo unspecified), the survival is 66%.

With `CN1CCN(C(=O)C(=O)Nc2c3c(nn2-c2ccc(F)cc2)CSC3)CC1`, the survival was 81%.

On to `COc1ccc(C)cc1NC(=O)N(Cc1ccc(C)o1)C1CCN(C(C)=O)CC1`, for which the survival is 0% (active).

`COc1ccc(CC(=O)Nc2ccc(-c3nc4ccccc4s3)c(C)c2)cc1OC`: the survival is 10% (active).

As for `CCOc1ccc(NCc2nc3ccccc3n2CCOc2ccc(C)cc2)cc1`, the survival was -20% (active).

Regarding `COCCn1c(=S)[nH]c2ccccc2c1=O`, the survival was 105%.

Consider `CCOc1ccc(Nc2c(S(=O)(=O)c3ccc(Cl)cc3)cnc3ccc(OC)cc23)cc1`, for which the survival was 88%.

For the molecule `CCOc1ccc(NS(=O)(=O)c2ccc3[nH]cc(C(=O)NC4CCCC4)c(=O)c3c2)cc1`, the survival is 55%.

With `CCOC(=O)C1CCC(CN(Cc2ccc(Cl)cc2)S(=O)(=O)c2cccc(Cl)c2C)CC1` (stereo unspecified), the survival was 82%.

For `COc1ccc(-c2nc(C)c(CCNC(=O)c3ccc(C(F)(F)F)cc3)s2)cc1OC`, the survival was -4% (active).

For the molecule `CCn1c(=O)c2sccc2n2c(CCCC(=O)N3CCN(c4ccc(OC)cc4)CC3)nnc12`, the survival was 96%.

As for `CCOC(=O)c1ccc(N2CCN(c3ccccc3OC)CC2)c(NC(=O)Nc2ccc(CC)cc2)c1`, the survival was 80%.

Source of the values: PubChem BioAssay AID463173 (ICCB-Longwood Screening Facility, Harvard Medical School, 2010).
